# Hits are enriched below; roughly 12% of the tested compounds scored in any of these assays.
# L3MBTL1 block: qHTS Assay for the Inhibitors of L3MBTL1; Lethal(3)malignant brain tumor-like protein 1 (Homo sapiens), Q9Y468; AlphaScreen L3MBTL1–H3K9me1 peptide binding; Potency, µM (top dose mostly 57.1 µM), for the others: at the highest dose activity, negative = inhibition, most hits filed as inhibitors; hit rate 0.66% among 230,000; note: % is set by controls: 0 for no effect and ±100 for the full control effect; nearly all actives have a fitted effect of over 60% in size
#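 L3MBTL1 (50 nM) pre-complexed 30 min with biotinylated H3(1-15)K9me1 peptide (75 nM), then compounds added for 30 min at room temperature; AlphaScreen streptavidin donor/nickel chelate acceptor beads (10 ug/mL final) read after 30 min dark incubation.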
# JMJD2A Tudor inh: qHTS Assay for Inhibitors of JMJD2A-Tudor Domain; hit rate 4.4% among 390,000; Potency, µM (doses to about 114 µM), without a hit: at the top dose activity change, negative = inhibition, actives largely listed as inhibitors; AlphaScreen JMJD2A-Tudor / H3K4me3 peptide binding; Lysine-specific demethylase 4A (Homo sapiens), O75164; AID 504339, 2011; note: % is set by controls: 0 for no effect and ±100 for the full control effect; nearly all actives have a fitted effect of over 50% in size
# Sfp PPTase inh: qHTS Assay for Inhibitors of Bacillus subtilis Sfp phosphopantetheinyl transferase (PPTase); 4'-phosphopantetheinyl transferase ffp (Bacillus subtilis), Q9F4F7; Biochemical Sfp PPTase activity, qHTS; Potency, µM, for the others: largest response in the series, negative = inhibition, actives largely listed as inhibitors; hit rate 3.5% among 310,000; AID 1490, 2009;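 note: the enzyme is Sfp with the accession as filed and its product quenches rhodamine fluorescence; 0% = enzyme reaction without inhibitor and -100% = no enzyme wells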
#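 With Hepes-Na pH 7.6 buffer containing 10 mM MgCl2, Sfp (15 nM) modified BHQ-2-YbbR (12.5 uM) using rhodamine-CoA (5 uM). Two reads 30 minutes apart at 525/598 nm yielded each well's rate.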
# HP1b binding inh: HTS for Inhibitors of HP1-beta Chromodomain Interactions with Methylated Histone Tails | Chromobox protein homolog 1 (Homo sapiens), P83916 | AlphaScreen HP1-beta / biotin-H3K9me3 peptide binding | Potency, µM (series often up to 114 µM), for the others: at the highest dose activity change, negative = inhibition, hits mostly inhibitors | hit rate 0.56% among 390,000 | AID 540317, 2011; note: nearly all actives have a fitted effect of over 70% in size
#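 AlphaScreen: HP1-beta (50 nM) preformed 30 min with biotin-H3(1-18)K9me3 peptide (50 nM) in PBS pH 7.4, 0.01% Tween-20. Compound added for 30 min at RT, then streptavidin donor/nickel chelate acceptor beads (10 ug/mL) for 30 min.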
# G9a inh: qHTS Assay for Inhibitors of Histone Lysine Methyltransferase G9a; Histone-lysine N-methyltransferase EHMT2 (Homo sapiens), Q96KQ7; G9a H3K9 monomethylation, AlphaScreen, 2 h; Potency, µM (doses to about 102 µM), for the others: top-dose activity, negative = inhibition, hits mostly inhibitors; hit rate 8.8% among 350,000; AID 504332, 2011; note: % is set by controls: 0 for no effect and ±100 for the full control effect; nearly all actives have a fitted effect of over 75% in size
#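 Chemiluminescent proximity detection of H3K9 monomethylation, read after 10 min bead incubation in the dark. Reaction: 20 nM G9a, 500 nM biotin-H3K9 peptide, 20 uM SAM cofactor, 2 h, room temperature, following 15 min enzyme-compound preincubation.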
# BAZ2B inh: qHTS Assay for Inhibitors of BAZ2B. Bromodomain adjacent to zinc finger domain protein 2B (Homo sapiens), Q9UIF8. AlphaScreen BAZ2B-H3K14Ac peptide displacement. Potency, µM (highest dose often 114 µM), for inactives: top-dose activity change, negative = inhibition, hits mostly inhibitors. hit rate 4.4% among 360,000. AID 504333, 2011; note: % is set by controls: 0 for no effect and ±100 for the full control effect; nearly all actives have a fitted effect of over 60% in size
#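 AlphaScreen luminescence quantifies BAZ2B engagement of H3K14Ac peptide; the protein and biotinylated peptide are both at 50 nM final, buffer PBS pH 7.4 with 0.01% Tween-20, all steps at room temperature.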
# * hit, by the source's call; u = inconclusive; x = no result shown; ! = repeats disagree; [ ] = dose if it differs, or a comment. Calls come from the whole dose curve; as a rule, active = well fitted curve in the direction sought with a large enough effect; inconclusive = small, poorly fitted or top-dose-only effect, or another doubt; inactive = no such curve, though single readings can be large; an effect the other way counts as inactive or inconclusive. Potency is the fitted concentration of half-maximal effect.
SMILES,L3MBTL1 block,JMJD2A Tudor inh,Sfp PPTase inh,HP1b binding inh,G9a inh,BAZ2B inh
Cc1c(Cl)cnc(NC(=O)COC(=O)c2cc3c(s2)CCC(C)C3)c1Cl (configuration not stated),-7%,-18%,9%,10%,35µM*,3%
COc1ccccc1CCC(=O)Nc1ccc(S(=O)(=O)Nc2cc(C)nc(C)n2)cc1,0%,-7%,x,22%,50µM*,6%
CCN1CCc2c(sc(NC(=O)c3ccc(S(=O)(=O)N4CCOCC4)cc3)c2C(N)=O)C1,-2%,-17%,-5%,26%,56µM*,-4%
CCc1cccc(NC(=O)CSc2nncn3c2cc2sccc23)c1,x,-14%,x,25%,-9%[59 µM],-27%
Cc1nccn1CCc1n[nH]c(=S)n1Cc1ccccc1,-4%,40µM*,3%,35%,2µM*,14%
COc1ccccc1N1CCN(CC(O)COCCOc2ccc(Br)cc2)CC1 (configuration not stated),5%,u,4%,5%,-10%[59 µM],u
O=C(c1ccccc1)c1ccc(OCC(O)CNCc2ccc(F)cc2)cc1 (configuration not stated),x,5µM*,-13%,-10%,5µM*,35µM*
COc1cc2c(c(OC)c1OC)-c1c(cc3c(c1OC)OCO3)CC(C)C(C)(O)C2OC(=O)c1ccccc1 (configuration not stated),x,x,5%,x,x,x
CC(=O)c1ccc(NC(=S)NCCc2ccc(S(N)(=O)=O)cc2)cc1,-11%,-1%,12%,41%,-24%,-16%
CCCCNc1nc2c(S(=O)(=O)c3ccc(C)cc3)nnn2c2ccsc12,x,-20%,x,18%,-3%[59 µM],-24%
CCCOc1ccc(C(=O)NC(=S)Nc2nc(C)c(C(=O)N(C)C)s2)cc1,x,-34%,-1%,2%,11µM*,-34%
C/C(=N/Nc1ccc([N+](=O)[O-])cc1)c1c[nH]c2ccccc12,u,u,6%,u,u,40µM*
Cc1ccc(S(=O)(=O)NC2=C(N3CCN(c4ccccc4F)CC3)C(=O)c3ccccc3C2=O)cc1,-10%,8.9µM*,-10%,14µM*!,-8%[0.501 µM],10µM*
Cc1cc(C(F)(F)F)nn1Cc1n[nH]c(=S)n1Cc1ccccc1,-11%,u,8%,24%,1.8µM*,5%
COc1cc(C)c2c(c1C=O)Oc1c(c(C)c(O)c3c1C(O)OC3=O)OC2=O (configuration not stated),u,79µM*,u,-35%,u,79µM*
Cc1ccccc1N1CCN(C(=S)c2ccc(-c3cccc([N+](=O)[O-])c3)o2)CC1,x,u,-5%,-24%,13µM*,x
CSc1cccc(NC(=O)c2ccc3c(c2)CCCN3S(C)(=O)=O)c1,x,-30%,x,30%,4%[59 µM],-16%
CCN1CCN(CC(=O)c2ccc(OC)cc2)CC1,16%,-9%,22%,59%,45µM*,-5%
Cc1cc(NS(=O)(=O)c2cn(C)c(C)n2)ccc1Br,x,-5%,x,21%[57 µM],-6%[59 µM],0%
Cc1nn(-c2ccccc2)c(C)c1NC(=O)COC(=O)CC(C)c1ccccc1 (configuration not stated),8%,16µM*,x,27%,u,8%
COc1cccc(/C=N/NC(=O)c2ccc(=O)[nH]n2)c1O,-21%,79µM*,13%,49%,-4%,50µM*
Cc1cccc(/C=C(\C#N)C(=O)Nc2ccccn2)c1,x,-17%,11%,44%,45µM*,-22%
CC(=O)N1CCc2cc(S(=O)(=O)N3CCN(S(=O)(=O)c4c(F)cccc4F)CC3)ccc21,x,-18%,x,x,x,x
COC(=O)c1c(NC(NC(=O)C(C)C)C(Cl)(Cl)Cl)sc2c1CCC2 (configuration not stated),-2%,-20%,50µM*,14%,u,-12%
Cn1cccc1C(=O)N1CCC2(CCCN(c3ccccn3)C2)CC1,x,x,-5%,x,3%[12.7 µM],x
SMILES,L3MBTL1 block,JMJD2A Tudor inh,Sfp PPTase inh,HP1b binding inh,G9a inh,BAZ2B inh
CCOC(=O)CS(=O)(=O)c1nc(-c2ccc(F)cc2)cc(C(F)(F)F)n1,4%,-2%,-61%,32%,u,-3%
COc1ccc(C#CC2C=CC(OC(C)=O)C(COC(C)=O)O2)cc1 (configuration not stated),x,x,15%,x,x,x
O=S1(=O)CCN(Cc2cccc(C(F)(F)F)c2)CC1,-8%,-19%,2%,19%,25%,6%
OC(CNCC#Cc1ccccc1)c1ccccc1 (configuration not stated),0%[11.4 µM],-14%,18%,36%,u,-26%
COc1ccc(N=C2C(=O)Nc3ccccc32)cc1,-4%,-24%,-14%,-2%,u,6%
Cn1c(=O)c2c(nc(NNC(=O)C(F)(F)F)n2C)n(C)c1=O,-4%,u,0.89µM*,37%,6.3µM*,u
Cc1ccc2c(c1)c1c(c(=O)n(-c3cccc(Cl)c3)c(=O)n1CC(=O)NCCC1=CCCCC1)n2C,x,-10%,x,12%,9%[59 µM],3%
CCN(CCCNC(=O)C1CCN(S(=O)(=O)N2CCOCC2)CC1)c1cccc(C)c1,-2%,u,18%,7%,35µM*,-33%
Nc1ccc2c(O)cc(S(=O)(=O)O)cc2c1,x,45µM*,x,u,x,x
CCOC(=O)Cn1c(=O)n(C2CCCCC2)c2nc(-c3ccc(OCC)cc3)nc(C(N)=O)c21,x,-25%,x,25%[57 µM],6%[59 µM],-4%
COc1ccc(C(O)c2nccc3cc(OC)c(OC)cc23)cc1OC (configuration not stated),x,u,0%,8%,3.5µM*,56µM*
O=C(N/N=C1/CC2C=CCC12)c1ccco1 (configuration not stated),6%,50µM*,-9%,9%,-7%[59 µM],-28%
CCc1cccc(CC)c1NC(=O)C1CC(=O)N(c2ccc3c(c2)OCCO3)C1 (configuration not stated),x,-33%,16%,7%,0%[59 µM],-31%
CC[C@H](NC(C)C)[C@H](O)c1ccc(O)c2[nH]c(=O)ccc12,x,x,u,x,17%[59 µM],x
O=C(Cn1c(-c2ccccn2)nc2ccccc21)N/N=C/c1ccccn1,x,-14%,u,31%,-32%,x
CCOc1ccc(CN2CCN(S(=O)(=O)c3ccc(NC(C)=O)cc3)CC2)cc1OC,-2%,22µM*,-21%,u,6.3µM*,50µM*
COc1ccc(C(NC(C)=O)c2cc(Cl)c3cccnc3c2O)cc1 (configuration not stated),0%[2.29 µM],u,23%,58%,-10%[0.501 µM],u
